Reference: PubChem BioAssay AID2391 (Southern Research Specialized Biocontainment Screening …, 2010)
Out of some 310,000 compounds screened, about 410 (0.13%) were called active. Roughly 2% stayed inconclusive and do not appear here. These entries were drawn from the full list. Measured potencies and affinities stand elsewhere. Values without a mark were called inactive. How the calls were made is not given here.

Assay: inhibition of RSV-induced cytopathic effect – HEp-2 cells, primary 10 µM value included (AID 2391)
Conditions: at 10 µM, hits give high values

Q: With `O=C(COc1ccc2ccccc2c1)Nc1cccc(C(=O)Nc2ccccc2C(=O)O)c1` as the compound, how does the CPE inhibition read?
A: Its CPE inhibition is 20.8%.

Q: With `O=C(Cc1ccccc1C(=O)O)Nc1cccc2ccccc12` as the compound, how does the CPE inhibition read?
A: The CPE inhibition was 1.4%.

Q: For `Cc1ccc(Cl)cc1N(C(=O)c1csnn1)C(C(=O)NC1CCCC1)c1ccco1` (stereo not given), which CPE inhibition is on record?
A: The CPE inhibition was 1.87%.

Q: With `O=C(CN1C(=O)NC2(CCCCCC2)C1=O)Nc1ccc2c(c1)CCC2` as the compound, how does the CPE inhibition read?
A: Its CPE inhibition is 2.7%.

Q: With `O=C(NCC(c1ccco1)N1CCCCC1)c1ccc(NS(=O)(=O)c2ccc(F)cc2)cc1` (stereo not given) as the compound, how does the CPE inhibition read?
A: The CPE inhibition was 3.02%.

Q: With `COc1ccc(-c2noc(CN3CCN(c4ccccc4)CC3)n2)cc1` as the compound, how does the CPE inhibition read?
A: Its CPE inhibition is -0.23%.

Q: For `Cc1cccc(NC(=O)c2ccc(S(=O)(=O)N3CCCC3)cc2)c1C`, which CPE inhibition is on record?
A: Its CPE inhibition is 1.87%.

Q: For `CC(OC(=O)c1cccn1C)C(=O)Nc1ccc2c(c1)OCO2` (stereo not given), which CPE inhibition is on record?
A: The CPE inhibition was 2.62%.

Q: With `CCN(CC(=O)Nc1ccc(Br)cc1)C(=O)c1nc2nc(C)cc(C)n2n1` as the compound, how does the CPE inhibition read?
A: The CPE inhibition was 1.87%.

Q: Which CPE inhibition does the source give for `COC(=O)c1cccc(NC(=O)c2ccc3c(c2)C(=O)N(C(C)(C)C)C3=O)c1` here?
A: Its CPE inhibition is 9.97%.

Q: With `CC(C)(C)N1C(=O)c2ccc(C(=O)Nc3cc(C(=O)O)cc(C(=O)O)c3)cc2C1=O` as the compound, how does the CPE inhibition read?
A: The CPE inhibition was 0.7%.

Q: Which CPE inhibition does the source give for `CCCOC(=O)Cn1cnc2scc(-c3ccc(C)cc3)c2c1=O` here?
A: The CPE inhibition was 0.39%.

Q: Which CPE inhibition does the source give for `COc1ccc(N=C2C(=Nc3ccc(OC)cc3)N(c3ccc(OC)cc3)C(=S)N2c2ccccc2)cc1` here?
A: Its CPE inhibition is 0.02%.

Q: Which CPE inhibition does the source give for `COc1ccc(N=C2C(=Nc3ccc(OC)cc3)N(c3ccc(OC)cc3)C(=S)N2C)cc1` here?
A: Its CPE inhibition is 0.37%.

Q: With `Cc1c(CC(=O)N2CCN(C(=O)C3COc4ccccc4O3)CC2)c(=O)oc2cc(O)ccc12` (stereo not given) as the compound, how does the CPE inhibition read?
A: Its CPE inhibition is 0.83%.

Q: For `Cc1coc2c1c(C)cc1oc(=O)c(Cc3ccccc3)c(C)c12`, which CPE inhibition is on record?
A: The CPE inhibition was 1.6%.

Q: With `Cc1cc(O)c2c(C)c(CC(=O)N3CCN(C(=O)C4COc5ccccc5O4)CC3)c(=O)oc2c1` (stereo not given) as the compound, how does the CPE inhibition read?
A: Its CPE inhibition is 6.34%.

Q: With `CCOC(=O)Cc1c(C)c2ccc(N(CC)CC)cc2oc1=O` as the compound, how does the CPE inhibition read?
A: Its CPE inhibition is 57.9%.

Q: Which CPE inhibition does the source give for `COC(=O)Cc1c(C)c2c(O)cc(C)cc2oc1=O` here?
A: The CPE inhibition was 6.65%.

Q: For `Cc1cc(OC(C(=O)O)c2ccccc2)c2c(C)c(Cc3ccccc3)c(=O)oc2c1` (stereo not given), which CPE inhibition is on record?
A: Its CPE inhibition is 11.6%.

Q: With `C=CCN(CC(=O)Nc1c(C)cccc1CC)C(=O)SCCC` as the compound, how does the CPE inhibition read?
A: The CPE inhibition was 0.77%.

Q: Which CPE inhibition does the source give for `Cc1[nH]c(C)c(S(=O)(=O)Nc2ccc(OC(F)(F)F)cc2)c1C(=O)N1CCCCC1` here?
A: Its CPE inhibition is 1.31%.

Q: Which CPE inhibition does the source give for `C#CCOc1nc2c(c(=O)n(C)c(=O)n2C)n1Cc1ccccc1` here?
A: Its CPE inhibition is 6.97%.

Q: Which CPE inhibition does the source give for `CCc1ccc(-c2cc(C(=O)N3N=C(C(F)F)CC3(O)C(F)F)c3ccccc3n2)cc1` (stereo not given) here?
A: The CPE inhibition was -3.61%.

Q: With `CC1c2cc3c(cc2CCN1C(=O)c1cccc(F)c1)OCCCO3` (stereo not given) as the compound, how does the CPE inhibition read?
A: Its CPE inhibition is 2.63%.

Q: With `CCCCc1ncc(CN2CCC(n3nccc3NC(=O)c3ccccc3Cl)CC2)[nH]1` as the compound, how does the CPE inhibition read?
A: Its CPE inhibition is 0.19%.

Q: Which CPE inhibition does the source give for `Cc1ccc(N2NC(=O)/C(=C/c3ccc(-c4ccc(Cl)c(C(=O)O)c4)o3)C2=O)cc1` here?
A: The CPE inhibition was 0.38%.

Q: For `O=C(O)c1cc(-c2ccc(/C=C3\NC(=O)N(c4ccccc4)C3=O)o2)ccc1Cl`, which CPE inhibition is on record?
A: Its CPE inhibition is 4.99%.

Q: Which CPE inhibition does the source give for `Cc1cccnc1NC(=O)c1ccc(OCc2c(C)noc2C)cc1` here?
A: The CPE inhibition was 1.6%.

Q: For `CCOc1ncccc1C(=O)Nc1nc(C(C)(C)C)cs1`, which CPE inhibition is on record?
A: Its CPE inhibition is 0.68%.

Q: With `CC(C)(C)c1csc(NC(=O)c2cccnc2Cl)n1` as the compound, how does the CPE inhibition read?
A: Its CPE inhibition is 1.36%.

Q: For `COc1ccc(CC2(CO)CCN(Cc3ccc(OC(F)(F)F)cc3)CC2)cc1`, which CPE inhibition is on record?
A: The CPE inhibition was 13.9%.

Q: With `COc1ccccc1NC(=O)Nc1nc(CC(=O)Nc2ccc(OC)c(OC)c2)cs1` as the compound, how does the CPE inhibition read?
A: The CPE inhibition was -1.37%.

Q: For `Cc1cc(OCc2cc(C(=O)N(C)CCOc3ccccc3)no2)cc(C)c1Cl`, which CPE inhibition is on record?
A: The CPE inhibition was 13.7%.

Q: For `O=C(NCc1ccccc1Cl)C1CCCN(S(=O)(=O)c2cccc3nonc23)C1` (stereo not given), which CPE inhibition is on record?
A: The CPE inhibition was 0.66%.

Q: For `COc1ccccc1CNC(=O)C1CCCN(S(=O)(=O)c2cccc3nonc23)C1` (stereo not given), which CPE inhibition is on record?
A: Its CPE inhibition is 0.88%.

Q: For `COc1ccc(CNC(=O)C2CCN(S(=O)(=O)c3cccc4nonc34)CC2)cc1`, which CPE inhibition is on record?
A: Its CPE inhibition is 0.73%.

Q: For `O=C(NCc1ccc(Cl)cc1)C1CCN(S(=O)(=O)c2cccc3nonc23)CC1`, which CPE inhibition is on record?
A: Its CPE inhibition is 5.35%.

Q: With `O=C(NNC(=O)C12CC3CC(CC(C3)C1)C2)c1ccccn1` as the compound, how does the CPE inhibition read?
A: The CPE inhibition was 1.78%.

Q: With `C/C(CC(=O)Nc1cc(C)ccn1)=N\NC(=O)C(=O)NC(C)C` as the compound, how does the CPE inhibition read?
A: Its CPE inhibition is -0.96%.

Q: With `CC12CCC(O)CC1=CCC1C2CCC2(C)C1CCC21CCC(=O)O1` (stereo not given) as the compound, how does the CPE inhibition read?
A: The CPE inhibition was 7.71%.

Q: Which CPE inhibition does the source give for `CC(=O)C1[C@H](N(C)C)CC2C3CC=C4CC(O)CC[C@]4(C)C3CC[C@@]21C` (stereo not given in full) here?
A: Its CPE inhibition is 0.54%.

Q: For `CCN(CC)S(=O)(=O)c1ccc(N2C(=O)CC2(/C=C/c2ccccc2)C(=O)NC2CCCC2)cc1` (stereo not given), which CPE inhibition is on record?
A: The CPE inhibition was 4.54%.

Q: For `Cc1c(Cl)ccc2c(C(=O)NCCCn3nccc3C)cc(-c3ccccn3)nc12`, which CPE inhibition is on record?
A: The CPE inhibition was 13.8%.

Q: For `Cc1nnc(NC(=O)CSc2ccc(-c3cccnc3)nn2)s1`, which CPE inhibition is on record?
A: Its CPE inhibition is 2.73%.
